Her2 expr inh = Her2 kinase expression inhibition. P04626. SKBR-3 HER2 protein level, AlphaScreen, 18-24 h; stronger effect = lower value. HER2 level % of control, % at 10 µM. 65,000 tested, 0.69% active. AID 645;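 active means HER2 level under 5% of the carrier-only control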
ROCK2 inh = ROCK2 (human) kinase inhibition; inhibition, % at 6 µM; purified ROCK2, Kinase-Glo ATP depletion luminescence; O75116; 60,000 tested, 0.35% active;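 active means inhibition above the screen-wide mean inhibition plus 3 SD, cut at about 18% in these data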
PKA kinase inh = inhibitors of human protein kinase A | AID 524 | inhibition, % at 6 µM | 65,000 tested, 0.1% active | P17612 | PKA Kemptide phosphorylation, Kinase-Glo ATP luminescence;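 active means inhibition above the screen-wide mean inhibition plus 3 SD, cut at about 21% in these data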
mHtt clearance = mutant huntingtin protein clearance | HeLa Exon1htt(103Q)mCFP, aggregate imaging; zero = plate's median compound well | inhibition, % at 1.5 µM | 47,000 tested, 0.42% active | AID 853;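 active means inhibition of aggregate fluorescence above about 70%, also judged a hit by eye on the cell image, limit read from the data, passing the limit was not always enough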;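 further: cells exposed to compound for three days before fixation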
JNK3 blocker = JNK3 (human) kinase inhibition. P53779. purified JNK3 kinase activity, HTS. inhibition, % at 8 µM. 60,000 tested, 0.61% active. AID 746; in the data active means inhibition above about 17%
SKBR3 24h inh = SK-BR-3 proliferation inhibitors; SK-BR-3 viability, CellTiter-Glo ATP luminescence, 24 h; stronger effect = lower value; viability, % at 10 µM; 41,000 tested, 0.47% active; AID 847;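 active means viability at or below the median of all test compounds minus 3 SD, in both replicates if run twice, cut at about 45% in these data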
Hits are given with their value; n = inactive; x = not tested or not shown. Rows were chosen to be rich in hits. Some 1.4% of all compounds tested hit in one or more screens of this group.

SMILES	Her2 expr inh	ROCK2 inh	PKA kinase inh	mHtt clearance	JNK3 blocker	SKBR3 24h inh
CCC(CC)C(=O)NC12CC3CC(CC(C3)C1)C2	x	x	x	n	x	x
CCCCCCNC(=O)c1cc(-c2ccco2)nc2ccccc12	x	x	x	n	x	x
O=C(Nc1nccs1)c1ccc(Br)o1	n	n	n	x	18	x
Cc1ccc(NC(=O)Cn2nnc(C(=O)Nc3ccc(C)c(C)c3)c2N)cc1	n	x	n	83	x	x
N#CC1=C2SCN(c3ccccc3)CN2C(=O)CC1c1c(Cl)cccc1Cl (configuration not stated)	n	n	n	n	n	x
Cn1cc(C(=O)c2ccc(Cl)cc2)cc1-c1nc2ccccc2n1C	n	n	n	n	n	n
COc1ccc(OC)c(NC2=NC3(CCCC3)N=C(N)N2)c1	n	n	n	n	n	n
O=C1C2ON(c3ccccc3)C(c3cccnc3)C2C(=O)N1c1ccccc1 (configuration not stated)	n	n	n	x	n	n
C=CCc1cccc2cc(C(=O)NC)c(=O)oc12	-18	n	n	n	n	n
N#CC1=C2SCN(c3ccccc3)CN2C(=O)CC1c1cccs1 (configuration not stated)	-20	n	n	n	n	n
C=CCOc1cccc(C2c3c(oc4ccc(F)cc4c3=O)C(=O)N2CCCN2CCOCC2)c1 (configuration not stated)	n	n	n	x	n	x
Cc1ccccc1N1C(=O)CC(Sc2nnc(-c3ccccc3)o2)C1=O (configuration not stated)	-19	n	n	x	n	4.5
Cc1cc(NC(=O)Cn2cnc3sc(C)c(-c4ccccc4)c3c2=O)no1	n	n	n	n	n	x
Nc1c(C(=O)NC2CCCC2)c2nc3ccccc3nc2n1/N=C/c1cccnc1	n	n	n	x	n	n
NCC[C@H](O)C(=O)N[C@@H]1C[C@H](N)[C@@H](O[C@H]2O[C@H](CN)[C@@H](O)[C@H](O)[C@H]2O)[C@H](O)[C@H]1O[C@H]1O[C@H](CO)[C@@H](O)[C@H](N)[C@H]1O	n	x	x	x	x	n
N#CCCn1nc(-c2ccccc2)cc1Nc1ccccc1NC(=O)c1cccs1	n	x	n	x	x	n
Cc1cc(C)n(-c2nc3ccccc3c(=O)n2OCc2ccc(F)cc2)n1	n	n	n	n	n	40
Cn1nnnc1SCC(=O)Nc1c(Cl)cccc1Cl	-20	n	n	n	n	x
Cc1ccccc1-n1nnnc1SCc1csc(-c2ccccc2)n1	n	n	n	x	n	x
COCCn1c(Cc2ccccc2)nnc1SCC(=O)N(C)C	-19	n	n	n	n	n
CCS(=O)(=O)CCSc1nc2ccccc2o1	n	n	n	n	n	n
CN(C(=O)c1cccc(N2C(=O)C3CC=CCC3C2=O)c1)C1CCCCC1 (configuration not stated)	n	21	n	x	n	x
CS(=O)(=O)c1nc(-c2cccs2)cc(C(F)(F)F)n1	-24	x	n	n	x	22
NC(=O)c1c(NC(=O)Cc2cccs2)sc2c1CCC2	n	n	n	x	31	x
O=C(CN1C(=O)C2C3C=CC(C3)C2C1=O)NCCN1CCCc2ccccc21 (configuration not stated)	n	n	n	x	n	n
SMILES	Her2 expr inh	ROCK2 inh	PKA kinase inh	mHtt clearance	JNK3 blocker	SKBR3 24h inh
O=C(CCSc1ccccc1)Nc1ccc(S(=O)(=O)N2CCOCC2)cc1	n	n	n	x	n	n
[O-][N+]1=c2ccc(Nc3ccccc3)cc2=NC12CCCCC2	-17	n	n	n	n	n
O=C(Nc1ccncc1)Nc1ccc(F)cc1F	n	23	n	n	n	n
COc1cccc(C2=NOC(C(=O)Nc3cc(OC)c(OC)c(OC)c3)C2)c1 (configuration not stated)	n	n	n	x	81	x
Cc1ccc(C)c2[nH]c(=O)c(CN(CCCN(C)C)C(=O)NCc3ccccc3)cc12	n	n	n	x	n	44
CCOC(=O)CS(=O)(=O)c1nc(-c2ccc(F)cc2)cc(C(F)(F)F)n1	-18	n	n	x	n	26
Cc1ccccc1-c1n[nH]c(=S)o1	n	n	n	n	27	n
Cc1ccc(C(=O)CSc2nnc(COc3cc(C)cc(C)c3)o2)cc1	n	n	n	x	n	x
COC(=O)Cn1nc(-c2ccccc2)c2ccccc21	n	n	n	x	n	x
COc1ccc(-c2c3c([nH]c(=S)c2C#N)CCC3)cc1	n	n	n	71	46	n
Cc1cc2ccccc2c(=O)n1CC(=O)NCC(=O)N1CCN(c2ccccc2)CC1	n	n	n	x	n	x
COc1cc2[nH]c(=O)n(CCCCCC(=O)N3CCN(c4ccccc4)CC3)c(=O)c2cc1OC	n	x	n	x	x	n
CN1C(=O)CSc2ccc(NC(=O)NCc3ccco3)cc21	n	x	n	x	x	x
CCn1c(SCC(=O)C(C)(C)C)nnc1-c1cnccn1	-19	n	n	x	n	x
CCCCCn1c(SCC#N)nc2cc(C(=O)NC3CCCCC3)ccc2c1=O	-20	n	n	x	n	n
CC(=O)Nc1ccc(S(=O)(=O)N(C)CC(=O)NC2=NCCS2)cc1	n	n	n	n	n	x
CC1(C)CC2(CCO1)N1CC3(C)CN2CC(C)(C1)C3=O (configuration not stated)	x	x	x	n	x	x
Cc1cccc(N(CC(=O)NCc2ccc3c(c2)OCO3)C(=O)CCC(=O)Nc2ccccn2)c1	-30	n	n	x	n	n
COc1ccc(Nc2ccc3c(c2)=NC2(CCCCC2)[N+]=3[O-])cc1	-56	x	x	x	x	3.2
Cc1nc(-c2coc3c(CN(C)C)c(O)ccc3c2=O)cs1	x	x	x	n	x	x
O=S(=O)(CCSc1ccccn1)c1nc2ccccc2s1	-8.5	n	n	n	n	n
CCN1c2ccccc2NC2N=C(OC)C(c3ccccc3)C21 (configuration not stated)	n	n	n	n	n	36
CCOc1nnc(C)c2c(C)n(-c3ccc(Cl)cc3)nc12	x	x	x	74	x	x
COc1ccc(Cl)cc1-c1n[nH]c(=S)o1	n	n	n	x	37	n
COc1ccc(S(=O)(=O)Nc2cc(C)cc(C)n2)c2ccccc12	n	n	n	86	n	n
SMILES	Her2 expr inh	ROCK2 inh	PKA kinase inh	mHtt clearance	JNK3 blocker	SKBR3 24h inh
N#Cc1cc2c(nc1SCc1ccncc1)CCC2	n	58	n	n	n	n
c1ccc(Nc2ccccc2Nc2ccccn2)nc1	n	n	n	n	43	x
Oc1c(C(Nc2ccccn2)c2ccccn2)ccc2cccnc12 (configuration not stated)	n	n	n	x	n	x
CCOc1ccccc1C(=O)N(Cc1ccccc1)Cc1cc2cc3c(cc2[nH]c1=O)OCCO3	x	x	x	n	x	x
COc1cc(NC(=O)CN(c2ccc(C)cc2)S(=O)(=O)c2c(C)nn(C)c2C)cc(OC)c1	n	n	n	x	n	n
O=C1C2ON(c3ccccc3)C(c3cccnc3)C2C(=O)N1c1ccc(Cl)c(Cl)c1 (configuration not stated)	-18	n	n	n	n	n
CC(=O)N=c1c(C#N)cc2c(=O)n3cccc(C)c3nc2n1CC(C)C	n	n	n	x	n	n
O=S(=O)(NC1CCCC1)c1ccc(S(=O)(=O)N2CCc3ccccc32)cc1	n	n	n	x	n	n
O=C(NCc1ccccn1)c1coc(=O)c(Br)c1	n	n	n	n	n	n

Source: PubChem (several laboratories)
